Bioassay records deposited in PubChem by several laboratories.
EWS-Fli inh = EWS/Fli-driven NR0B1 reporter inhibitors, primary screen, A673 cells, NR0B1 luciferase, luminescence, MLPCN library; viability-normalised; 350,000 tested, 0.67% active; inhibition, % at 12.6 µM;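 active = mean inhibition of at least 50% after viability correction, with every replicate also passing that limit; inconclusive = mean reaches 50% but only one of two replicates passes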;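 also: firefly luciferase signal divided by Alamar Blue viability fluorescence both relative to DMSO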
Shn3 inh set2 = reduction of Shn3 3'UTR firefly luciferase signal, primary screen, Schnurri-3 inhibitor project, cell-based, Clone20 osteoblasts, set 2 | AID 588674, 2011 | inhibition, % at 12.5 µM | Clone20 osteoblast Shn3 3'UTR firefly luciferase, 24 h | 360,000 tested, 0.52% active;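 active = mean inhibition of at least 75% with every replicate also reaching 75%; inconclusive = mean inhibition at least 75% but some replicate below; inactive = mean inhibition below 75%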;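 also: 0% = median of neutral control wells and 100% = pilot-screen positive control compound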
CF NFkB block = inhibitors of PAF-induced NF-kB signaling, primary screen, cell-based, GFP fluorescence, uHTS. KKLEB NF-kB-GFP reporter, GFP fluorescence overnight. inhibition, % at 5 µM. 360,000 tested, 0.86% active. AID 588850, 2011;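 active = at least 50% inhibition at 5 µM, scaled per plate between neutral and stimulator controls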;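 also: PAF is a Pseudomonas aeruginosa culture filtrate used as stimulus; plate controls were PAF-stimulated DMSO wells for no effect and unstimulated DMSO wells for full effect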
KKLEB tox = cytotoxicity in KKLEB CF airway cells, primary screen, cytotoxicity control for CF NF-kB inhibitor project, cell-based, uHTS, fluorescence assay plates; KKLEB CF airway cells viability, ATPlite luminescence, overnight; active compounds read low; cells stimulated with P. aeruginosa culture filtrate; activity change (cytotoxicity), % at 5 µM; 360,000 tested, 0.36% active; AID 602141, 2011;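 active = corrected activity change at or below -50% at 5 µM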
PAX8 inh HTS = inhibitors of PAX8-driven TPO luciferase reporter, primary screen, RMG-I cells, single concentration; SteadyGlo, 24 h; inhibition, % at 12.6 µM; 360,000 tested, 1.2% active;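 active = mean replicate inhibition at least 60% with every replicate also reaching 60%; inconclusive = only one of the two criteria is met; inactive = mean below 60% and not all replicates reaching 60%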;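 also: luciferase light reporting Pax8 driven TPO promoter activity; plate controls were median of neutral control wells for no effect and mitoxantrone controls for full effect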
LGR2 inh = inhibitors of bursicon-induced LGR2 CRE-luciferase signal, primary screen, cell-based, HEK293, CRE-luciferase reporter, bursicon stimulation. 380,000 tested, 0.35% active. Drosophila bursicon receptor LGR2 (rickets). inhibition, % at 9.99 µM. bursicon-stimulated, 4 h;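 active = drop in luminescence signal, shown as inhibition above about 50% in the replicate tests, limit read from the data, passing the limit was not always enough; inconclusive = probably only some replicates passing the limit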;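 also: agonist challenge used bursicon conditioned medium at about half maximal strength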
* hit, by the source's call. The list is not random: actives were taken first. Their share in the collection is about 2%.

Screening CCOCCOC(=O)C(C)Oc1ccc(Oc2nc(Cl)ccc2Cl)cc1 (centres undefined) returned EWS-Fli inh 14, Shn3 inh set2 5, CF NFkB block 10, KKLEB tox 4, PAX8 inh HTS 5 and LGR2 inh 8.
COc1ccc2c(c1)OC/C(=C/c1cccs1)C2=O was read as EWS-Fli inh -26, Shn3 inh set2 -134, CF NFkB block -10, KKLEB tox -7, PAX8 inh HTS 112* and LGR2 inh 9.
For CN(c1ccccc1)S(=O)(=O)c1ccc(NC(=O)c2ccccc2)cc1 the results were Shn3 inh set2 -5, CF NFkB block 2, KKLEB tox -2, PAX8 inh HTS -18 and LGR2 inh -10.
`C=CC(=O)N1C/C(=C/c2ccc(F)cc2)C(=O)/C(=C\c2ccc(F)cc2)C1` gave EWS-Fli inh 87*, Shn3 inh set2 91*, CF NFkB block 91*, KKLEB tox -69*, PAX8 inh HTS 100* and LGR2 inh 101*.
For COc1ccc(C(NC(=O)c2cc(OC)ccc2OC)c2ccccc2)cc1 (centres undefined) the results were EWS-Fli inh 29, Shn3 inh set2 16, CF NFkB block 3, KKLEB tox -19, PAX8 inh HTS 14 and LGR2 inh -2.
`COc1cc(C(=O)NC2CCN(C)CC2)ccc1Nc1ncc2c(n1)N(Cc1ccccc1)CCC(=O)N2C` gave EWS-Fli inh 55*, Shn3 inh set2 -18, CF NFkB block -171, KKLEB tox -29, PAX8 inh HTS -296 and LGR2 inh -7.
NC(=O)c1sc2nc3c(c(-c4cccnc4)c2c1N)CCC3 was read as Shn3 inh set2 -3, CF NFkB block 9 and KKLEB tox 10.
`COc1cnc(-c2ccccn2)nc1N(C)c1ccccc1` gave EWS-Fli inh -13, Shn3 inh set2 89*, CF NFkB block -3, KKLEB tox -17, PAX8 inh HTS -3 and LGR2 inh -3.
`CCc1ccc(S(=O)(=O)/N=C2/C=C(Sc3ncn[nH]3)C(=O)c3ccccc32)cc1` gave Shn3 inh set2 98*, CF NFkB block 81* and KKLEB tox -42.
`CC(C)C#Cc1cnc2c(c1)C(=O)N([C@H](C)CO)C[C@H](C)[C@@H](CN(C)C(=O)c1ccccc1F)O2` gave EWS-Fli inh -3, PAX8 inh HTS 13 and LGR2 inh 1.
`CC(C)(C)C(=O)NC(=S)NNC(=O)c1ccc(-c2ccccc2)cc1` gave Shn3 inh set2 94*, CF NFkB block 56* and KKLEB tox -18.
C[C@@H]1CN([C@@H](C)CO)C(=O)Cc2cc(NC(=O)Nc3ccc(F)cc3)ccc2O[C@@H]1CN(C)Cc1ccc(-c2ccccc2)cc1 was read as EWS-Fli inh 8 and LGR2 inh 11.
For COc1ccc(S(=O)(=O)Nc2ccc3c(c2)C(=O)N([C@@H](C)CO)C[C@H](C)[C@H](CN(C)C(=O)Nc2ccc(C(F)(F)F)cc2)OCCCC[C@H](C)O3)cc1 the results were EWS-Fli inh 12, PAX8 inh HTS 50 and LGR2 inh 8.
O=C(C[C@H]1C=C[C@H](NC(=O)c2ccc(F)cc2)[C@@H](CO)O1)NCc1ccncn1 was read as EWS-Fli inh -15, PAX8 inh HTS -14 and LGR2 inh -13.
`CC(=O)N(c1ccccc1Cl)S(=O)(=O)c1ccc(Cl)cc1` gave EWS-Fli inh -7, Shn3 inh set2 0, CF NFkB block 26, KKLEB tox -7, PAX8 inh HTS 13 and LGR2 inh -14.
For Cc1ccc(S(=O)(=O)Nc2ccc3c(c2)CC(=O)N([C@@H](C)CO)C[C@@H](C)[C@H](CN(C)Cc2ccccc2)O3)cc1 the results were EWS-Fli inh 8, PAX8 inh HTS 3 and LGR2 inh 10.
Screening COc1cc(NC(=O)c2cc(C)on2)cc(C(=O)Nc2cccc(C(F)(F)F)c2)c1 returned EWS-Fli inh 17, Shn3 inh set2 28, CF NFkB block 17, KKLEB tox -13, PAX8 inh HTS 86* and LGR2 inh 2.
Screening O=C(CN1CCOCC1)N1[C@H](CO)[C@@H]2c3ccccc3NC[C@@H]21 returned EWS-Fli inh 0, PAX8 inh HTS -16 and LGR2 inh 2.
O=C(C[C@@H]1CC[C@H](NC(=O)Cc2cccnc2)[C@H](CO)O1)Nc1ccccc1 was read as EWS-Fli inh -2 and LGR2 inh 6.
Screening OC1CCC(Nc2ccn3nc(-c4cccc(OCc5ccccc5)c4)cc3n2)CC1 (centres undefined) returned EWS-Fli inh -23, Shn3 inh set2 1, CF NFkB block -12, KKLEB tox 0, PAX8 inh HTS 5 and LGR2 inh 52*.
COc1ccc(/C(N)=N/OC(=O)c2cccs2)cc1 was read as EWS-Fli inh -92, Shn3 inh set2 -44, CF NFkB block 11, KKLEB tox 0, PAX8 inh HTS -49 and LGR2 inh 70*.
Screening C[C@@H]1CN([C@H](C)CO)C(=O)c2cccc(NS(C)(=O)=O)c2O[C@H]1CN(C)Cc1ccc2c(c1)OCO2 returned PAX8 inh HTS -13 and LGR2 inh -9.
`C[C@H](CO)N1C[C@H](C)[C@H](CN(C)C(=O)NC2CCCCC2)OCCCC[C@H](C)Oc2ccc(NC(=O)Nc3ccc(C(F)(F)F)cc3)cc2C1=O` gave EWS-Fli inh 6, PAX8 inh HTS 93* and LGR2 inh 27.
C[C@@H]1CN([C@@H](C)CO)C(=O)Cc2cc(NC(=O)Nc3ccc(C(F)(F)F)cc3)ccc2O[C@@H]1CN(C)C(=O)Nc1ccc2c(c1)OCO2 was read as EWS-Fli inh 68*, PAX8 inh HTS inconclusive and LGR2 inh 17.
Screening CN(C)CCCN1C(=O)c2cccc3cccc(c23)C1=O returned EWS-Fli inh -15, Shn3 inh set2 -26, CF NFkB block -72, KKLEB tox 13, PAX8 inh HTS 4 and LGR2 inh -3.
CC(Oc1ccccc1)C(=O)NNC(=O)c1ccccn1 (centres undefined) was read as EWS-Fli inh 13, Shn3 inh set2 16, CF NFkB block 3, KKLEB tox -6 and PAX8 inh HTS 75*.
